# In PMC7862700, “An all-to-all approach to the identification of sequence-specific readers for epigenetic DNA modifications on cytosine”:
# Experiments:
# Test in all cases: DAPPL (digital affinity profiling via proximity ligation, sequencing); 10 mM Tris-HCl pH 7.5, 50 mM NaCl, 1 mM DTT, 4% glycerol, room temperature, 30 min; GST-TFs on glutathione beads, 16-mer random dsDNA library, 0.1% formaldehyde crosslink after washing; high values mean tight binding
# FLI1 = molecular target: T1, FLI1 (Homo sapiens, UniProt Q01543 1-452); conditions: protein: recombinant; tags: N-terminal GST; dsDNA, one strand shown
# T1 sequence: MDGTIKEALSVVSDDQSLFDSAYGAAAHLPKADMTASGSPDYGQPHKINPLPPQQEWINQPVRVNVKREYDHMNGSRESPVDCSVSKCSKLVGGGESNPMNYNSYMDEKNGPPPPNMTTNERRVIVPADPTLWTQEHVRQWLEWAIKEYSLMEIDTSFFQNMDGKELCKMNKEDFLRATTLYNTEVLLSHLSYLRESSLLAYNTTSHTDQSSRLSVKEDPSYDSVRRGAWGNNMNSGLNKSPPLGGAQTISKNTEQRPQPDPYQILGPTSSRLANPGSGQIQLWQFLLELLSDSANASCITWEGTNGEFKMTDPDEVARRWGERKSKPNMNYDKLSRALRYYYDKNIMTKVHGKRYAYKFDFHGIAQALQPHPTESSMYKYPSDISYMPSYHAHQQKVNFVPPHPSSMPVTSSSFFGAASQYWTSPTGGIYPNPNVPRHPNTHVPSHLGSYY
# How it was run: (§1)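 A tag-only sample was pooled with DNA-barcoded human transcription factors that had been expressed in yeast as GST fusions and captured on glutathione beads. The pools were incubated for 30 min at room temperature with 200 nmole of a random double-stranded 16-mer DNA library in Tris/NaCl/DTT/glycerol buffer, then washed, crosslinked with 0.1% formaldehyde, proximity-ligated (BsaI/T4 ligase, 1 h, 37 °C), PCR-amplified and sequenced on an Illumina NextSeq500. Binding signal is each hexamer's read frequency for a factor divided by its frequency for the tag-only sample.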
# ELK1 = molecular target: T2, ELK1 (Homo sapiens, UniProt P19419 1-428); conditions: protein: recombinant; tags: N-terminal GST; dsDNA, one strand shown
# T2 sequence: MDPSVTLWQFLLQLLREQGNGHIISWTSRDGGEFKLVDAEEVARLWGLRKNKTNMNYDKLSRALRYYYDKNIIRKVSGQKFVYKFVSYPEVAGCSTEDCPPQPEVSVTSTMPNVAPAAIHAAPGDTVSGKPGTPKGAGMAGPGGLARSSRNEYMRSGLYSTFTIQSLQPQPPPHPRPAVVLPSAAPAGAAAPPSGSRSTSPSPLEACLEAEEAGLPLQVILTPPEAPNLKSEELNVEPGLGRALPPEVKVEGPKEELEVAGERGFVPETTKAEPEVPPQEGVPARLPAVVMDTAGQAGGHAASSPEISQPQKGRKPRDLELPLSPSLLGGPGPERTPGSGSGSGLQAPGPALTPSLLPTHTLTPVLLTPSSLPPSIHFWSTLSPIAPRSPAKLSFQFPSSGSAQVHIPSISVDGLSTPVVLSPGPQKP
# How it was run: as §1
# GABPA = molecular target: T3, GABPA (Homo sapiens, UniProt Q06546 1-454); conditions: protein: recombinant; tags: N-terminal GST; dsDNA, one strand shown
# T3 sequence: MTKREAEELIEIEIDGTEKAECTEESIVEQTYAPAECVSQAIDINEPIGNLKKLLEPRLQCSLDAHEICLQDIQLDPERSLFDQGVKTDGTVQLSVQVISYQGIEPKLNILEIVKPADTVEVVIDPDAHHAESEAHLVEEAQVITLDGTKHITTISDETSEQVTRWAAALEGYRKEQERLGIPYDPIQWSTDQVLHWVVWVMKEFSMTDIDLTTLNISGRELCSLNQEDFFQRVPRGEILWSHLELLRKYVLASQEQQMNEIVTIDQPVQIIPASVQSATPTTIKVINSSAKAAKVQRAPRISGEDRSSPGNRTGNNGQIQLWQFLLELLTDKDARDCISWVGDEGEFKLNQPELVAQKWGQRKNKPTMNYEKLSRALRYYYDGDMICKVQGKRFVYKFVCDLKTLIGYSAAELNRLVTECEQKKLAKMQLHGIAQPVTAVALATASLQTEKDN
# How it was run: as §1
# ERG = molecular target: T4, ERG (Homo sapiens, UniProt P11308 1-479); conditions: protein: recombinant; tags: N-terminal GST; dsDNA, one strand shown
# T4 sequence: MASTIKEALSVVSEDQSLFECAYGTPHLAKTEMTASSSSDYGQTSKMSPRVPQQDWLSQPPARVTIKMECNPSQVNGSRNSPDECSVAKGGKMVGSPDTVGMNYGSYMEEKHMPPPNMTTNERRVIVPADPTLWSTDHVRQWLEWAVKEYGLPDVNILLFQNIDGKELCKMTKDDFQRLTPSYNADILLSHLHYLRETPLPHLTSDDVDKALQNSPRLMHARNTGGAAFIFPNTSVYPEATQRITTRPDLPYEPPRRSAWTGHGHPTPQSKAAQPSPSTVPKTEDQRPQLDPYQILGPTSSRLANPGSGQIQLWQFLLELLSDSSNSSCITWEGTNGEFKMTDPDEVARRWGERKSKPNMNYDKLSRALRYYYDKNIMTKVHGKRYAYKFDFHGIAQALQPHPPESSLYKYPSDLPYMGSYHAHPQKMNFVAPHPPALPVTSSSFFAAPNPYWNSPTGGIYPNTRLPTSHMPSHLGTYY
# How it was run: as §1
# ELF1 = ELF1 (Homo sapiens, UniProt P32519 1-619); conditions: protein: recombinant; tags: N-terminal GST; dsDNA, one strand shown
# Chain of ELF1 (P32519 whole entry): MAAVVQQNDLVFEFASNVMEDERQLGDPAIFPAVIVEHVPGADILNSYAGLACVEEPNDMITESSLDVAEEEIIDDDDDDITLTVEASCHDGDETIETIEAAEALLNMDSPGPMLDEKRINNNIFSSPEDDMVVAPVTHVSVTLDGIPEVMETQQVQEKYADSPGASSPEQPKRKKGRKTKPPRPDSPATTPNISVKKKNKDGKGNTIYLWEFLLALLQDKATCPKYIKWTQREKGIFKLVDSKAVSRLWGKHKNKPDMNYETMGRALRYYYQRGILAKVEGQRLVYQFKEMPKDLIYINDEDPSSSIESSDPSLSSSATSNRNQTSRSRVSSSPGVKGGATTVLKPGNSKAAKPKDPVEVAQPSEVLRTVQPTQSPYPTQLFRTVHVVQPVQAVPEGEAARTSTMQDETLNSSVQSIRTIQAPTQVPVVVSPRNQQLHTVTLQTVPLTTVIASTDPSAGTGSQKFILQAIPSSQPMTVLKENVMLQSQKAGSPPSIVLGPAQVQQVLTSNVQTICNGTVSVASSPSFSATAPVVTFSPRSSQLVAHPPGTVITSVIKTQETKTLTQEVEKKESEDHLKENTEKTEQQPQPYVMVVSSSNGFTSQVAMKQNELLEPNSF
# How it was run: as §1
# EHF = molecular target: T5, EHF (Homo sapiens, UniProt Q9NZC4 1-300); conditions: protein: recombinant; tags: N-terminal GST; dsDNA, one strand shown
# T5 sequence: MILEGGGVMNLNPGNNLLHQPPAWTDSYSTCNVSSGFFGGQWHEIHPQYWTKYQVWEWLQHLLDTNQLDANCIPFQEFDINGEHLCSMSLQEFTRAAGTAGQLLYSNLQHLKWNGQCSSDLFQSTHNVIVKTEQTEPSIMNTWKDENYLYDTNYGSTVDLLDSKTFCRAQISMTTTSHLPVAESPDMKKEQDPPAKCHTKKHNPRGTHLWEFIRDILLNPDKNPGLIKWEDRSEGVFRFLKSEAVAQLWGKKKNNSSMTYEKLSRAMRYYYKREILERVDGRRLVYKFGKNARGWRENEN
# How it was run: as §1
# SPI1 = SPI1 (Homo sapiens, UniProt P17947 1-270); conditions: protein: recombinant; tags: N-terminal GST; dsDNA, one strand shown
# How it was run: as §1
# SPIB = SPIB (Homo sapiens, UniProt Q01892 1-262); conditions: protein: recombinant; tags: N-terminal GST; dsDNA, one strand shown
# Chain of SPIB (Q01892 whole entry): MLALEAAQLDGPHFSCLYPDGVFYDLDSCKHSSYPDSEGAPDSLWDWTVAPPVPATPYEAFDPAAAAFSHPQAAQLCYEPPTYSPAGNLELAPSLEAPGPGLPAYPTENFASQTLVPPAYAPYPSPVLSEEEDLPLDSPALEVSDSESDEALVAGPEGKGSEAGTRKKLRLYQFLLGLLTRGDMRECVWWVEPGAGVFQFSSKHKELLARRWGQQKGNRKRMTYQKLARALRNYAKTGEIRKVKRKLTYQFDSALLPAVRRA
# How it was run: as §1
# ELK3 = molecular target: T6, ELK3 (Homo sapiens, UniProt P41970 1-407); conditions: protein: recombinant; tags: N-terminal GST; dsDNA, one strand shown
# T6 sequence: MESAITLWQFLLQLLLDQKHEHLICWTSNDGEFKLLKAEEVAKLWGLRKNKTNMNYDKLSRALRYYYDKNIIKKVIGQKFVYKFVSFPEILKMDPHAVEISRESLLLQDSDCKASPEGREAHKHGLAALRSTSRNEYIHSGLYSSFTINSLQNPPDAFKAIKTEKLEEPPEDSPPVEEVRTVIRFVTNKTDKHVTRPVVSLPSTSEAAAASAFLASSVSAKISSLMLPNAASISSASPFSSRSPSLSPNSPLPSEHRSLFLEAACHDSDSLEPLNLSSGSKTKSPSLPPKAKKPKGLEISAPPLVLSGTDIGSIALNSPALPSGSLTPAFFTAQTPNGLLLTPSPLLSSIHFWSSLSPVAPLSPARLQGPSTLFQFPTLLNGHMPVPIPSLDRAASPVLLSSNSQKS
# How it was run: as §1
# FEV = molecular target: T7, FEV (Homo sapiens, UniProt Q99581 1-238); conditions: protein: recombinant; tags: N-terminal GST; dsDNA, one strand shown
# T7 sequence: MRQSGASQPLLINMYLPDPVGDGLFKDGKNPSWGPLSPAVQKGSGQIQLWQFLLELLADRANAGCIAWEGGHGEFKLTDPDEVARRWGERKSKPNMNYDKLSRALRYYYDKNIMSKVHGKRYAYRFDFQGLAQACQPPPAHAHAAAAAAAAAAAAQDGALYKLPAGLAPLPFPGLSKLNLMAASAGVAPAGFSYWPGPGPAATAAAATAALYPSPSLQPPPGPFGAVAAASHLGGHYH
# How it was run: as §1
# ETV5 = ETV5 (Homo sapiens, UniProt P41161 1-510); conditions: protein: recombinant; tags: N-terminal GST; dsDNA, one strand shown
# Chain of ETV5 (P41161 whole entry): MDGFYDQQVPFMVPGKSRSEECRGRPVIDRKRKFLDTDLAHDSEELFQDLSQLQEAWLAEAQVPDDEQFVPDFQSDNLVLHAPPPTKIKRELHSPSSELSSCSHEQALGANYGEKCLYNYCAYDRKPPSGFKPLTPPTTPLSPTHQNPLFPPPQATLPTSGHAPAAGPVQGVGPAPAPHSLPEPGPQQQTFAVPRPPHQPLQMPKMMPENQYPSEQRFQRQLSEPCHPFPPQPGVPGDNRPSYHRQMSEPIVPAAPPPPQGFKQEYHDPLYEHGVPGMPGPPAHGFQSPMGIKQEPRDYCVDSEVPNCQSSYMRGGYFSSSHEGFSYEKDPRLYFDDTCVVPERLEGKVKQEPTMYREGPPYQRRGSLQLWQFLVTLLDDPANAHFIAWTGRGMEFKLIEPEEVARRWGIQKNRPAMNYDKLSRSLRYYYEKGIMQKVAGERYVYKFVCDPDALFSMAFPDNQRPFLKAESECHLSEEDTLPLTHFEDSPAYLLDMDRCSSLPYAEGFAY
# How it was run: as §1
# HSF1 = HSF1 (Homo sapiens, UniProt Q00613 1-529); conditions: protein: recombinant; tags: N-terminal GST; chain copies: 3; dsDNA, one strand shown
# Chain of HSF1 (Q00613 whole entry): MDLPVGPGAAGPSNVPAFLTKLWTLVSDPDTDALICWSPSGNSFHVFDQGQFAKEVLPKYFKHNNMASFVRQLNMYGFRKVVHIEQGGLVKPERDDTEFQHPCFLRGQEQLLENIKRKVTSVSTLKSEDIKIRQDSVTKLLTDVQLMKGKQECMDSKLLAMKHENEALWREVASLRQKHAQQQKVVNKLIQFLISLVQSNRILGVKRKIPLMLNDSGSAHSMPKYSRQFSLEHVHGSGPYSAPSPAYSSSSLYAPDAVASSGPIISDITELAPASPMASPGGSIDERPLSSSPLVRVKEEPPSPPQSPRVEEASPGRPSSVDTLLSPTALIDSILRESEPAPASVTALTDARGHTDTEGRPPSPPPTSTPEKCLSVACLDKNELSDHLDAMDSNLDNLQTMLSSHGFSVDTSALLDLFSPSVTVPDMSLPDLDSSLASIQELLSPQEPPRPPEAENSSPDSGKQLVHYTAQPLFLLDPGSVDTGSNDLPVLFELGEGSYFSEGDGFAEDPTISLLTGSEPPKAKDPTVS
# How it was run: as §1
# SPIC = molecular target: T8, SPIC (Homo sapiens, UniProt Q8N5J4 1-248); conditions: protein: recombinant; tags: N-terminal GST; dsDNA, one strand shown
# T8 sequence: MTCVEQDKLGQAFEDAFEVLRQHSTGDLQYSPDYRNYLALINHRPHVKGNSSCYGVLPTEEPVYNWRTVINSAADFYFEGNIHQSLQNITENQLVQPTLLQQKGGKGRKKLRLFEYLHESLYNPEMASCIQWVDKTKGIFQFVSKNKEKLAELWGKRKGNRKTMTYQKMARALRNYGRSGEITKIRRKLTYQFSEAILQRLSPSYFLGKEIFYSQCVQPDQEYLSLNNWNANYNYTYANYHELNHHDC
# How it was run: as §1
# ELF4 = ELF4 (Homo sapiens, UniProt Q99607 1-663); conditions: protein: recombinant; tags: N-terminal GST; dsDNA, one strand shown
# Chain of ELF4 (Q99607 whole entry): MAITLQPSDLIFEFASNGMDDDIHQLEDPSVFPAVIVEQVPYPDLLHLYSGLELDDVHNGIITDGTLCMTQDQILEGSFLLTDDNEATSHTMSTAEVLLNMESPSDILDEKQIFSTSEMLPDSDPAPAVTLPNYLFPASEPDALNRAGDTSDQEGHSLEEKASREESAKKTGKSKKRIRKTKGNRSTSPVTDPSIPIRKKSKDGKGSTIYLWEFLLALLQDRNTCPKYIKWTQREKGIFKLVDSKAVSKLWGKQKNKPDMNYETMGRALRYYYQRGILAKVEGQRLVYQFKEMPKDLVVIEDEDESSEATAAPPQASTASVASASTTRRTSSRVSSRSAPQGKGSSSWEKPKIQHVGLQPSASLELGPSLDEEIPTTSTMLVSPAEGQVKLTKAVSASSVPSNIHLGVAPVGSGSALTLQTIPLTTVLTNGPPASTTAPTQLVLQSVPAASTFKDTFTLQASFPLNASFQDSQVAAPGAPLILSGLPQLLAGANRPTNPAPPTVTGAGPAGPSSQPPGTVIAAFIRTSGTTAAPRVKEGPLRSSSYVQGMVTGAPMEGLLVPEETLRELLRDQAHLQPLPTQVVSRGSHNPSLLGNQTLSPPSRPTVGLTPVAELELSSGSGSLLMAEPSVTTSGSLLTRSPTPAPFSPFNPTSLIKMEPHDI
# How it was run: as §1
# ELK4 = molecular target: T9, ELK4 (Homo sapiens, UniProt P28324-2 1-405); conditions: protein: recombinant; tags: N-terminal GST; dsDNA, one strand shown
# T9 sequence: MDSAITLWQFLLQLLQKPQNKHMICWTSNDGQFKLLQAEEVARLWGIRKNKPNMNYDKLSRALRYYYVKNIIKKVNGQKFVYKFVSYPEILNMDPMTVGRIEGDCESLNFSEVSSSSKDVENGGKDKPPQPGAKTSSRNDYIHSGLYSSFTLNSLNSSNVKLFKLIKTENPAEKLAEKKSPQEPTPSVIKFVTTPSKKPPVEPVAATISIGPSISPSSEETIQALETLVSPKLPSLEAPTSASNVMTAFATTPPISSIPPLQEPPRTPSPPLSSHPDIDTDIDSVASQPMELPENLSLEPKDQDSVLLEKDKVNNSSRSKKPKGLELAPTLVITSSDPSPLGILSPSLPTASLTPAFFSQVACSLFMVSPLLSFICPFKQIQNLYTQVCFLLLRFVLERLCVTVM
# How it was run: as §1
# ETV2 = molecular target: T10, ETV2 (Homo sapiens, UniProt O00321 1-342); conditions: protein: recombinant; tags: N-terminal GST; dsDNA, one strand shown
# T10 sequence: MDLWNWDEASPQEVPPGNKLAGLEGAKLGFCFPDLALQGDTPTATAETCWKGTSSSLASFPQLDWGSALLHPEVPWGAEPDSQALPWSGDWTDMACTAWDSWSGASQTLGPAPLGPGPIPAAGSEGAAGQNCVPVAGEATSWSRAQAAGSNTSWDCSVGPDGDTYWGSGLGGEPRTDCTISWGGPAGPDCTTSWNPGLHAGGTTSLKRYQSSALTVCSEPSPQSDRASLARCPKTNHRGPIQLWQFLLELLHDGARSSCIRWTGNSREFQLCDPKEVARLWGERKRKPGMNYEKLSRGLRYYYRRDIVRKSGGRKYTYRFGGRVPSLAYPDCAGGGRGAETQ
# How it was run: as §1
# ELF3 = molecular target: T11, ELF3 (Homo sapiens, UniProt P78545 1-371); conditions: protein: recombinant; tags: N-terminal GST; dsDNA, one strand shown
# T11 sequence: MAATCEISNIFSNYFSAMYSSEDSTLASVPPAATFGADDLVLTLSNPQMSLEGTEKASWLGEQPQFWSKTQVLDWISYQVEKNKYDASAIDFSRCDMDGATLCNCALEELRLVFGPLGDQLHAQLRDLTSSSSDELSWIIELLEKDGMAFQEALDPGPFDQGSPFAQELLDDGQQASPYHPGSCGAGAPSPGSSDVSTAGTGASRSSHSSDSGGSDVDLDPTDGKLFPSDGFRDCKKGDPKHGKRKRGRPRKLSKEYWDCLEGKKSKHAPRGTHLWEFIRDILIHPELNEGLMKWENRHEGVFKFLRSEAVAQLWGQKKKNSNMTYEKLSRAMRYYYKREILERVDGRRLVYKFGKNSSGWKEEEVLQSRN
# How it was run: as §1
# CRX = CRX (Homo sapiens, UniProt O43186 1-299); conditions: protein: recombinant; tags: N-terminal GST; dsDNA, one strand shown
# Chain of CRX (O43186 whole entry): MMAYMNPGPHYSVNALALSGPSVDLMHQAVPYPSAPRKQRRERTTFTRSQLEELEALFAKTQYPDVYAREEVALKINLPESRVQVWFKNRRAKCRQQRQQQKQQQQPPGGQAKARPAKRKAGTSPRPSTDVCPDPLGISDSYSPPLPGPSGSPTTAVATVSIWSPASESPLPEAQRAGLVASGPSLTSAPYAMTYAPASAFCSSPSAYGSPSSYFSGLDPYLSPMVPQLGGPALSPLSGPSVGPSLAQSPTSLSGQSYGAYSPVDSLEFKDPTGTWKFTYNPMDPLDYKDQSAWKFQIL
# How it was run: as §1
# ETV1 = ETV1 (Homo sapiens, UniProt P50549 1-477); conditions: protein: recombinant; tags: N-terminal GST; dsDNA, one strand shown
# Chain of ETV1 (P50549 whole entry): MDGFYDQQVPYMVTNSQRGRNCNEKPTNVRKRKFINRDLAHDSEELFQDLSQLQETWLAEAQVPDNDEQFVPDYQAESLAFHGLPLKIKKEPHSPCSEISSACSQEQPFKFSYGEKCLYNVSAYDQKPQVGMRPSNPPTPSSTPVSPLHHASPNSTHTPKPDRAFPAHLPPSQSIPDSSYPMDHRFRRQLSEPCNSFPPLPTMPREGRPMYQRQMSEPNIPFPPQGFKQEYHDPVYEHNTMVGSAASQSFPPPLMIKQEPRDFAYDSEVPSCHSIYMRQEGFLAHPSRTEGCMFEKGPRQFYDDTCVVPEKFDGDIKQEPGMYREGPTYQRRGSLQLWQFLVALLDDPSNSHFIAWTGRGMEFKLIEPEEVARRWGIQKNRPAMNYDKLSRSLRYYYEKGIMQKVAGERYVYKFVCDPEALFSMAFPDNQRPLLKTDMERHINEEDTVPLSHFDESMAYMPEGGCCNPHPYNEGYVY
# How it was run: as §1
sequence,measurement,setting,value
TAATAC,binding signal,FLI1,"1.11 fold enrichment (6-mer frequency, TF over GST control)"
same,binding signal,ELK1,"1.07 fold enrichment (6-mer frequency, TF over GST control)"
same,binding signal,GABPA,"1.04 fold enrichment (6-mer frequency, TF over GST control)"
same,binding signal,ERG,"1.09 fold enrichment (6-mer frequency, TF over GST control)"
same,binding signal,ELF1,"1.13 fold enrichment (6-mer frequency, TF over GST control)"
same,binding signal,EHF,"1.13 fold enrichment (6-mer frequency, TF over GST control)"
same,binding signal,SPI1,"1.05 fold enrichment (6-mer frequency, TF over GST control)"
same,binding signal,SPIB,"1.06 fold enrichment (6-mer frequency, TF over GST control)"
same,binding signal,ELK3,"1.04 fold enrichment (6-mer frequency, TF over GST control)"
same,binding signal,FEV,"1.12 fold enrichment (6-mer frequency, TF over GST control)"
same,binding signal,ETV5,"1.04 fold enrichment (6-mer frequency, TF over GST control)"
same,binding signal,HSF1,"1.63 fold enrichment (6-mer frequency, TF over GST control)"
same,binding signal,SPIC,"1.12 fold enrichment (6-mer frequency, TF over GST control)"
same,binding signal,ELF4,"1.14 fold enrichment (6-mer frequency, TF over GST control)"
same,binding signal,ELK4,"1.04 fold enrichment (6-mer frequency, TF over GST control)"
same,binding signal,ETV2,"1.16 fold enrichment (6-mer frequency, TF over GST control)"
same,binding signal,ELF3,"1.05 fold enrichment (6-mer frequency, TF over GST control)"
same,binding signal,CRX,"2.45 fold enrichment (6-mer frequency, TF over GST control)"
same,binding signal,ETV1,"1.11 fold enrichment (6-mer frequency, TF over GST control)"
